ST2 IL33 inh = inhibitors of human ST2 (IL1RL1) binding to IL-33; hit rate 2.3% among 78,000; Q01638; inhibition, % for hits at 17 µM; AID 1259354; AlphaLISA ST2-Fc/biotin-IL-33 interaction, 1 h; in the data active = inhibition above about 30%
Target sequence (Q01638 whole entry, looked up): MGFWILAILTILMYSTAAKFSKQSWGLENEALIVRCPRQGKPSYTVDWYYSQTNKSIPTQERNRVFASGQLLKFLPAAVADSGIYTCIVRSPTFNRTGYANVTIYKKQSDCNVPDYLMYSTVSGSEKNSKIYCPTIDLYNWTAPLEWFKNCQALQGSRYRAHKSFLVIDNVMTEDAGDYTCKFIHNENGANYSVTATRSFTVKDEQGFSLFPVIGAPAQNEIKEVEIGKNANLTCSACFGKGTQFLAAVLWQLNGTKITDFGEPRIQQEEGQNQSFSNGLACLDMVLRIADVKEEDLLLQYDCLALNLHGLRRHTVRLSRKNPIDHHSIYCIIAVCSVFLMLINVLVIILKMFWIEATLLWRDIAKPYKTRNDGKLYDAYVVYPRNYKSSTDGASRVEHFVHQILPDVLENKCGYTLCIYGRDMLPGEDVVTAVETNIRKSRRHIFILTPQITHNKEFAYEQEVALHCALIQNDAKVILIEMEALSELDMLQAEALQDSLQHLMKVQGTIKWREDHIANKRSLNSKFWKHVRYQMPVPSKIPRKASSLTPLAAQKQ
Of the large screens only hits and unclear results are named; the others gave an inactive call. This excerpt belongs to a sample that is enriched for hits.

Cc1ccc(OCC(=O)Nc2cc(-c3nc4ncccc4o3)ccc2Cl)cc1C	ST2 IL33 inh 30%
CCCCOc1ccc(/C=c2\sc3nc(=O)c(C)nn3c2=O)cc1OC	none
CCCCC1(C)OC(=O)C(=Cc2ccc(Br)o2)C(=O)O1 (configuration not stated)	ST2 IL33 inh 73.0%
COc1ccc(CCNC(=O)c2cnn3ccn(C)c23)cc1OC	none
Clc1ccc(OC2=C(c3ccccc3)N3CCN=C3S2)cc1	ST2 IL33 inh 45%
CN(C)c1ccc(/C=C2/C(=O)c3ccc(C(=O)O)cc3C2=O)cc1	none
COc1c(Cl)cc(Cl)cc1/C=C1\N=C(c2ccccc2)OC1=O	none
O=[N+]([O-])c1cccc(CN2CCCCCC2)c1	none
Cc1ccc(S(=O)(=O)c2ccc(-c3ccc([N+](=O)[O-])cc3)cc2)cc1	ST2 IL33 inh 31%
CC1Cc2cc(O)c(O)cc2C(c2ccc(O)c(O)c2)C1C (configuration not stated)	none
COc1ccc(C(=O)NCC(=O)O)cc1	none
O=C(ON=C1C=CC(=NOC(=O)c2ccco2)C=C1)c1ccccc1	none
COc1cccc2cc(-c3nc(-c4ccc(Br)cc4)cs3)c(=O)oc12	none
CCn1cc(S(=O)(=O)CC(=O)NC2CCCCC2)c2ccccc21	none
O=C(Cn1c(=O)n(-c2ccc(F)cc2)c(=O)c2sccc21)NCC1CCCO1 (configuration not stated)	none
COc1ccc(C(=O)Cn2c(Br)nc3c2c(=O)[nH]c(=O)n3C)cc1	none
N#CSC(C#N)Cc1cccc(Cl)c1 (configuration not stated)	ST2 IL33 inh 34.0%
O=c1c2cnn(-c3ccccc3)c2ncn1Cc1ccc(Cl)c(Cl)c1	none
O=[N+]([O-])c1cccc(-c2noc(-c3ccc(I)cc3)n2)c1	none
COc1ccc(-c2nc(-c3cccc([N+](=O)[O-])c3)no2)cc1	none
O=[N+]([O-])c1ccc(NS(=O)(=O)c2ccc(Br)cc2)cc1	none
O=C(Nc1ccccc1O)c1ccc(Br)c(S(=O)(=O)N2CCOCC2)c1	none
COc1ccc(C(=O)NCC#N)cc1	none
CCOc1ccc(NC(=O)Cc2ccccc2)cc1	none
Cc1ccc(-n2cnc(N)c2C(=O)c2ccc(Br)cc2)cc1	none
O=c1[nH]c(CN2CCCC2)nc2c1C1(CCCC1)Cc1ccccc1-2	none
COc1cc(CN(C)CCc2ccccn2)cc(I)c1O	none
CCN(CC)S(=O)(=O)c1ccc2oc(C(=O)NCc3cccnc3)c(C)c2c1	none
COc1ccc(NC2=CC(=NS(=O)(=O)c3ccc(Cl)cc3)c3ccccc3C2=O)cc1	ST2 IL33 inh 93%
COCC1CCN(C(=O)CN2CC(Cc3ccccc3)CC2=O)CC1 (configuration not stated)	none
CC1(C)CCCC2(C)C(CO)C3CCC2C31 (configuration not stated)	none
CN1CCCCC1C(=O)N1CCC(CCOc2ccccc2)(C(=O)O)CC1 (configuration not stated)	none
O=[N+]([O-])c1ccc(S(=O)(=O)n2nnc3ccccc32)cc1	none
COc1ccc(-c2nc3s/c(=C\c4ccc(C)cc4)c(=O)n3n2)cc1	none
CC(=O)Nc1ccc(-c2nc3ccc(NC(C)=O)cc3[nH]2)cc1	none
COC(=O)C1=C(C)NC(C)=C(C#N)C1c1cccs1 (configuration not stated)	none
Cc1ccc(NC(=O)c2ccc(C(=O)Nc3ccc(C)cc3)cc2)cc1	none
Cc1ccccc1NS(=O)(=O)c1ccc(-c2ccccc2)cc1	none
Cc1ccc(NS(=O)(=O)c2ccc3[nH]c(=O)c(=O)[nH]c3c2)cc1Cl	none
Cc1ccccc1C1=N/C(=C\c2ccc(N(C)C)cc2)C(=O)O1	ST2 IL33 inh 40%
COc1ccccc1/C=C1/C(=O)NN(c2ccc(C)c(Cl)c2)C1=O	none
CC(C)(C)n1cnc2cc(NCc3ccccn3)ccc21	none
CC1=C(C(=O)Nc2ccc(C)cc2C)C(c2cccnc2)n2nnnc2N1 (configuration not stated)	none
COc1ccc(CN(C)c2cc(C3CCCNC3)nc(C)n2)cc1 (configuration not stated)	none
O=C1C(Nc2ccccc2)=CC(c2ccc(O)cc2)N1c1ccccc1 (configuration not stated)	none
O=C(c1ccc2c(c1)C1C=CCC1C(c1ccc(Cl)cc1)N2)N1CCOCC1 (configuration not stated)	ST2 IL33 inh 63.0%
C=C(C)CC(Nc1ccc(OC)cc1)c1ccco1 (configuration not stated)	ST2 IL33 inh 37%
CCOC(=O)Oc1ccc2c(c1)oc(=O)c1ccccc12	none
O=C1C=C(/C=C/c2ccccc2)C[C@H](c2ccccc2)[C@H]1n1nnc([N+](=O)[O-])n1	ST2 IL33 inh 58%
O=C(CC[C@@H]1CNC(=O)[C@@H]2C[C@H](NC(=S)Nc3ccc(Cl)cc3)CN12)NC1CC1	none
Cc1nc(N2CCCCCCC2)ncc1C(C)NC(=O)CCn1cccn1 (configuration not stated)	none
Cc1cc(NC(=O)c2ccc3c(c2)OCO3)nc2c1c(=O)oc1ccccc12	none
CCSC1=N/C(=C\c2ccc(N(CC)CC)cc2OC)C(=O)S1	ST2 IL33 inh 65%
O=C(O)C[C@@H]1CCN(C(=O)Nc2ccccc2)C[C@@H]1CCN1CCN(c2ccc(F)cc2)CC1	ST2 IL33 inh 69%
Oc1ccc(Nc2nc(-c3ccccn3)cs2)cc1	none
COc1ccc2nc(Cl)c(Cl)nc2c1	none
COc1ccc(OCC(=O)O)cc1	none
COCc1cc(C)nc(SCC(=O)c2ccc(C)cc2C)c1C#N	none
CC(NC(=O)c1cc(CN2CCOCC2)on1)c1ccccc1-n1cccn1 (configuration not stated)	none
OCC1CCCN1Cc1cccc(Cl)c1 (configuration not stated)	none
COc1ccc2cc3cc(C(=O)N4CCC(C)CC4)oc3nc2c1	none
CC(=O)N1CCC(N2CC[C@H](c3nc4ccccc4s3)C2)CC1	none
CCc1c(C)c(C#N)c2nc3ccccc3n2c1NCCOC	none
Cc1c(Cl)cccc1NC(=O)CN1CCN(Cc2ccccc2Cl)S1(=O)=O	none
O=C(O)c1ccc2c(c1)C1C=CCC1C(C(=O)O)N2 (configuration not stated)	ST2 IL33 inh 82.0%
COc1ccccc1C/C(N)=N\OC(=O)c1cccc(Br)c1	none
CC(C)c1ccc(Nc2c(-c3ccco3)nc3ccccn23)cc1	none
CCSc1nc2c(c(=O)[nH]1)C(c1ccc(Cl)cc1)C1=C(CC(C)(C)CC1=O)N2 (configuration not stated)	none
O=[N+]([O-])c1ccc(N2CCN(CCc3ccccc3)CC2)cc1	none
Cc1ccccc1C1=N/C(=C\C=C\c2ccccc2)C(=O)O1	ST2 IL33 inh 42%
C=CCNC(=O)c1cc2c(=O)n3cccc(C)c3nc2n(CCCn2ccnc2)c1=N	ST2 IL33 inh 31%
CCOc1ccc(-c2cc3cc(OC)c(OC)cc3c(CC)n2)cc1	none
O=[N+]([O-])c1ccc(-c2cnc(-c3ccccc3)nc2)cc1	none
O=C1C=C(Nc2ccc(O)cc2)C(=O)c2ccccc21	ST2 IL33 inh 42%
Cc1c(CC(Cl)(Cl)Cl)c2c(n1O)CC(C)(C)CC2=O	none
CCC(=O)c1ccccc1NC(=O)c1ccccc1Br	none
CN1C[C@@H](NC(=O)Nc2ccc(C(F)(F)F)cc2)C[C@H]1c1nc(-c2ccncc2)no1	none
Cc1c(N=Cc2cc([N+](=O)[O-])ccc2N2CCCCCC2)c(=O)n(-c2ccccc2)n1C	ST2 IL33 inh 42%
Nc1nc(-c2ccccc2)c(Br)c(=O)[nH]1	none
Cc1csc(CN(C)C(=O)c2cc(Cn3c(C)nc4ccccc43)on2)n1	none

Screening results from PubChem BioAssay.
